Screening results (PubChem BioAssay)
HCV inhibitor: blocks hepatitis C virus | Huh7.5.1 HCVcc-Cre infection, luciferase reporter, 44 h | Potency, µM (highest dose often 41.8 µM), for the others: at the highest dose activity change, negative = inhibition, hits mostly inhibitors | 340,000 compounds, 3.4% hits | AID 651820; active = well fitted inhibition curve with a large enough effect; inconclusive = small, poorly fitted or top-dose-only effect, or another doubt; inactive = no such curve, though single readings can be large or run the other way; also: potency is read from the fitted curve at half-maximal effect
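After 44 h co-culture of compound, cells and HCVcc-Cre (~0.5 moi), substrate is added for 15 min at room temperature and luciferase measured over 15 sec. Cells were seeded at 1,000/well and pre-cultured 4 h.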
Marburg entry inh: blocks Marburg virus binding to or entry into cells | Marburg virus pseudotyped entry inhibition, cell reporter | Potency, µM (titrated, usually from 37.8 µM), without a hit: top-dose activity change, negative = inhibition, hits mostly inhibitors | 300,000 compounds, 1.8% hits | AID 540276; calls by dose curve; tested in HEK293 cells; also: potency is read from the fitted curve at half-maximal effect
HCMV inh: inhibitors of human cytomegalovirus; activity change, negative = inhibition, % at 57.5 µM; HFF cells, HCMV-luciferase reporter, 72 h; hits give low values; 410,000 compounds, 4.5% hits; in the data active = activity change below about -60%; inconclusive = no clear call, values can overlap the other calls; inactive = above about -39%
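Human foreskin fibroblasts infected with luciferase-reporter HCMV at MOI 1 PFU/cell, compounds at two doses. Luciferase measured 72 h post infection; normalized to buffer-only basal and Salinomycin (10uM) controls.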
Lassa entry inh: Lassa virus entry inhibition | Potency, µM (titrated, usually from 37.9 µM), inactives show at the top dose activity change, negative = inhibition, hits mostly inhibitors | Lassa virus pseudotype entry inhibition, cell reporter | 300,000 compounds, 1.2% hits; calls by dose curve; tested in HEK293 cells; also: potency is read from the fitted curve at half-maximal effect; nearly all actives have a fitted effect of over 50% in size
FMDV antiviral: blocks foot and mouth disease virus. FMDV antiviral cell-based qHTS. Potency, µM (titrated, usually from 57.9 µM), for the others: top-dose activity change, negative = inhibition, usual class: inhibitors. 410,000 compounds, 1.2% hits. AID 1159524; calls by dose curve; tested in HEK293T cells; also: read-out not given here; potency is read from the fitted curve at half-maximal effect; nearly all actives have a fitted effect of over 45% in size
An asterisk follows results filed as active; ? = inconclusive; . = not tested or not shown; [ ] = another dose, or the depositor's remark. Rows were chosen to be rich in hits. Some 7.9% of all compounds tested hit in one or more screens of this group. % is scaled to controls: 0 for no effect and ±100 for the full control effect.

SMILES	HCV inhibitor	Marburg entry inh	HCMV inh	Lassa entry inh	FMDV antiviral
N=c1ccn2c(n1)O[C@H]1[C@H](O)[C@@H](CO)O[C@H]12	-10.4%	?	-96.3*	?	-14.5%
CCc1cccc(NC(=O)c2ccc3c(c2)c(C)c(C)n3Cc2ccc(F)cc2)c1	.	.	0.0	-11.8%[46.1 µM]	-5.7%
COc1ccc(NC(=O)CNC(=O)Cc2cccc3ccccc23)cc1	5.0%	.	15.5	.	-20.4%
O=C(Nc1nc2c(F)c(F)c(F)cc2s1)c1ccco1	1.8%	?	73.4	-21.1%[46.1 µM]	18.1%
O=C(Nc1ccc(Oc2ccccc2)cc1)C1CCCN(c2ncccn2)C1 (stereo not given)	21.5%	5.0%	-71.6*	-9.7%	-5.3%
O=C(O)CCCC(=O)Nc1ccc2c(c1)oc1ccccc12	?	.	-3.5	.	-1.3%
COc1cnc(-c2ccccn2)nc1Oc1cccc(C(F)(F)F)c1	.	.	-99.4*	.	.
CC(=O)N1c2ccc(S(=O)(=O)N3CCOCC3)cc2CC1C (stereo not given)	11.9%	29.5%[46.1 µM]	51.6	-14.4%[46.1 µM]	4.8%
CN(C)c1ccc(C=Nc2ccc(N(C)C)cc2)cc1	-4.2%	?	-72.1*	?	26.6%
CC(=O)Nc1ccc(NC(=O)c2cnc(N3CCN(Cc4cccc(C(F)(F)F)c4)C3=O)o2)cc1	.	.	-8.5	.	.
S=C(S)O[C@@H]1C[C@@H]2C[C@H]1[C@@H]1CCC[C@H]21	.	13.3%	.	.	2.8%
O=C(Cn1c(=O)c2cccn2c2cccnc21)NCc1ccccc1F	.	.	24.0	0.2%[46.1 µM]	-0.1%
Cc1cccc(N2CCN(S(=O)(=O)c3ccc4c(c3)CCCN4C(=O)C3CCC3)CC2)c1C	14.1µM*	.	?	6.31µM*	?
O=C(O)C(Cc1ccc(OS(=O)(=O)Cc2ccccc2)cc1)NS(=O)(=O)Cc1ccccc1 (stereo not given)	6.5%	7.5%[46.1 µM]	-60.2*	-0.6%[46.1 µM]	-2.1%
CN(C)CCCn1c(SCC(=O)N2c3ccccc3Sc3ccccc32)nc2ccccc2c1=O	12.6µM*	?	-98.8*	?	?
CC(=O)Nc1ccc(Oc2sc(C(=O)c3ccccc3)c(N)c2C#N)cc1	?	?	-88.3*	0.891µM*	?
COc1ccc(OC)c(NC(=O)c2cc3n(n2)C(C(F)(F)F)CC(c2ccc4c(c2)OCO4)N3)c1 (stereo not given)	31.6µM*	2.5%	-29.5	-7.3%	0.0%
O=C(Cn1c(=O)nc(-c2ccccc2)c2ccccc21)NCCc1ccc(Cl)cc1	.	.	?	-7.6%[46.1 µM]	7.5%
COc1cccc(C(=O)NCC2Cc3cccc(-c4nc(C)cnc4C)c3O2)c1OC (stereo not given)	.	.	.	.	-3.3%
Cn1c(=O)[nH]c(=O)c2c1nc(SCC(=O)O)n2Cc1ccccc1	10.3%	.	23.6	.	-7.8%
COc1cc(/C=N/NC(=O)C(=O)/C=C2\NC3(CCCC3)Cc3ccccc32)ccc1O	?	?	6.5	-19.8%	?
CCC(=O)Nc1nnc(S(=O)(=O)N(C)Cc2ccc(Cl)cc2)s1	.	.	?	5.8%[46.1 µM]	3.0%
Cn1ccnc1C1CCCCN1C(=O)CN1Cc2ccccc2OC(c2ccccc2F)C1 (stereo not given)	.	.	.	.	-3.3%
CN(C)CCNC(=O)c1cccc(-c2cnc3c(NC=O)cc(-c4cc(F)c(F)c(F)c4)cn23)c1	.	.	-75.5*	.	-6.3%
OC(CN1CCN(c2ccccc2)CC1)Cn1c2ccccc2c2ccccc21 (stereo not given)	2.5%	13.5%[46.1 µM]	-14.8	?	?
SMILES	HCV inhibitor	Marburg entry inh	HCMV inh	Lassa entry inh	FMDV antiviral
O=C(Oc1c(-c2ccccc2)oc2ccccc2c1=O)c1ccccc1	-29.6%	-21.6%	-81.9*	?	20.9%
CCOc1cc(/C=C\[N+](=O)[O-])ccc1OCC(=O)N1CCOCC1	?	-10.0%[46.1 µM]	-92.4*	-7.7%	8.91µM*
O=C(CSc1nnc(-c2ccc(F)cc2)o1)N1CCCc2ccccc21	.	-1.4%[46.1 µM]	-14.3	-0.5%[46.1 µM]	1.9%
O=c1c(-c2ccccc2)nc2ccccc2n1C(c1ccccc1)c1nc2ccccc2[nH]1 (stereo not given)	.	.	38.2	.	0.0%
Cc1cccc(CC2C(=O)Nc3ccccc32)c1 (stereo not given)	.	?	-70.0*	6.1%[46.1 µM]	-4.0%
COc1ccc(C(CNC(=O)C(C)c2ccc3cc(OC)ccc3c2)N(C)C)cc1 (stereo not given)	-22.7%	?	10.6	?	18.2%
O=C(COc1ccccc1-c1ccccc1)NCCN1C(=O)S/C(=C\c2cccnc2)C1=O	0.3%	-50.7%	-3.8	-10.5%	31.6µM*
